G9a inh: G9a (human) methyltransferase inhibition. G9a H3K9 monomethylation, AlphaScreen, 2 h. Potency, µM (titrated, usually from 102 µM), inactives show top-dose activity, negative = inhibition, most hits filed as inhibitors. actives 8.8% (n = 350,000). AID 504332; also: % is scaled to controls: 0 for no effect and ±100 for the full control effect; nearly all actives have a fitted effect of over 75% in size
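AlphaScreen read-out: biotin-H3K9 peptide (500 nM) methylation by 20 nM enzyme with 20 uM SAM, 2 h at room temperature after 15 min compound preincubation; anti-monomethyl H3K9 antibody plus donor/acceptor beads, 10 min dark.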
JMJD2A Tudor inh: inhibitors of human JMJD2A Tudor domain | O75164 | AlphaScreen JMJD2A-Tudor / H3K4me3 peptide binding | Potency, µM (series often up to 114 µM), for inactives: at the top dose activity change, negative = inhibition, most hits filed as inhibitors | actives 4.4% (n = 390,000) | AID 504339; also: % is scaled to controls: 0 for no effect and ±100 for the full control effect; nearly all actives have a fitted effect of over 50% in size
HP1b chromo inh: inhibitors of HP1-beta chromodomain binding to methylated histone tails; P83916; AlphaScreen HP1-beta / biotin-H3K9me3 peptide binding; Potency, µM (highest dose often 114 µM), inactives show at the highest dose activity change, negative = inhibition, actives largely listed as inhibitors; actives 0.56% (n = 390,000); AID 540317; also: nearly all actives have a fitted effect of over 70% in size
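Compound inhibition of the preformed complex between 50 nM HP1-beta and 50 nM biotinylated H3K9me3 peptide was read by AlphaScreen. Buffer was PBS pH 7.4 with 0.01% Tween-20. Incubations ran 30 min at room temperature, with 10 ug/mL donor/acceptor beads.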
Sfp inh: Sfp phosphopantetheinyl transferase inhibition | Q9F4F7 | Biochemical Sfp PPTase activity, qHTS | Potency, µM, inactives show largest response in the series, negative = inhibition, hits mostly inhibitors | actives 3.5% (n = 310,000);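 also: the enzyme is Sfp with the accession as filed and its product quenches rhodamine fluorescence; 0% = enzyme reaction without inhibitor and -100% = no enzyme wells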
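Fluorescence-quenching assay: 15 nM Sfp-PPTase preincubated 15 min at room temperature with compound, then 5 uM rhodamine-CoA and 12.5 uM BHQ-2-labelled YbbR peptide added. Fluorescence (ex 525/em 598 nm) read at start and after 30 min; difference gives rate.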
BAZ2B inh: blocks human BAZ2B; AlphaScreen BAZ2B-H3K14Ac peptide displacement; Potency, µM (highest dose often 114 µM), for inactives: at the highest dose activity change, negative = inhibition, most hits filed as inhibitors; actives 4.4% (n = 360,000); also: % is scaled to controls: 0 for no effect and ±100 for the full control effect; nearly all actives have a fitted effect of over 60% in size
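BAZ2B (50 nM) with biotin-H3(5-23)K14Ac peptide (50 nM) in PBS pH 7.4, 0.01% Tween-20, preformed 30 min, then compound 30 min at room temperature; top concentration 110uM. AlphaScreen streptavidin donor/nickel chelate acceptor beads (10 ug/mL final), 20 min dark, signal read.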
L3MBTL1 block: L3MBTL1 (human) inhibition; Q9Y468; AlphaScreen L3MBTL1–H3K9me1 peptide binding; Potency, µM (titrated, usually from 57.1 µM), without a hit: at the highest dose activity, negative = inhibition, hits mostly inhibitors; actives 0.66% (n = 230,000); AID 485360; also: % is scaled to controls: 0 for no effect and ±100 for the full control effect; nearly all actives have a fitted effect of over 60% in size
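L3MBTL1 (50 nM) pre-complexed 30 min with biotinylated H3(1-15)K9me1 peptide (75 nM), then compounds added for 30 min at room temperature; AlphaScreen streptavidin donor/nickel chelate acceptor beads (10 ug/mL final) read after 30 min dark incubation.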
* hit, by the source's call; ? = inconclusive; · = no result given; [ ] = another dose, or the depositor's remark. Shown are actives, neighbours in structure and some others; about 12% of the full set was active somewhere. Calls follow the shape of the dose curve; as a rule, active = well fitted curve in the direction sought with a large enough effect; inconclusive = small, poorly fitted or top-dose-only effect, or another doubt; inactive = no such curve, though single readings can be large; an effect the other way counts as inactive or inconclusive. Potency is read from the fitted curve at half-maximal effect.

SMILES	G9a inh	JMJD2A Tudor inh	HP1b chromo inh	Sfp inh	BAZ2B inh	L3MBTL1 block
Cc1ccc(NC(=O)N2CCc3c(sc4c3CCCC4)C2c2ccccc2)cc1F (stereo not given)	-2%[12.7 µM]	-6%	24%	·	-38%	·
COc1ccc(-n2c(SCc3ccccc3F)nc3c([nH]c4ccccc43)c2=O)cc1OC	11%[59 µM]	-17%	11%[57 µM]	·	-3%	·
CCOC(=O)Cn1nc(C)c(NC(=O)COc2ccccc2[N+](=O)[O-])c1C	0%	6%	23%	10%	-6%	-6%
O=C(NCC(c1ccco1)N1CCCC1)c1cc(S(=O)(=O)N2CCOCC2)ccc1Cl (stereo not given)	7%[59 µM]	-21%	44%	·	4%	-2%
COC(=O)/C=C1\C(=O)N(c2nc3ccccc3s2)C(=S)N1c1ccc(F)cc1	71µM*	-12%	15%	-3%	8%	·
COC(=O)c1cc(Br)c(=O)n(CCc2ccccc2)c1	8%	11%	35%	15%	1%	1%
CCC1(c2ccccc2)NC(=O)N(CC(=O)N(C)Cc2c(F)cccc2Cl)C1=O (stereo not given)	45µM*	-5%	29%	6%	-15%	·
Cc1ccccc1OCC(=O)OCC(=O)NCC1CCCO1 (stereo not given)	15%	-17%	33%	3%	-10%	·
COc1ccccc1CNC(=O)C1CCN(c2nc3ccc(Cl)cc3[nH]2)CC1	0%[59 µM]	-24%	20%[57 µM]	·	-1%	·
NS(=O)(=O)c1cccc(NC(=O)COC(=O)CSCc2ccccc2)c1	·	-3%	38%	·	·	34%
Cc1ccccc1Nc1c(-c2ccc(Cl)cc2)nc2c(C)cccn12	-27%[59 µM]	-11%	5%	·	-4%	·
C=CCNC(=O)C1CC(=O)N(c2ccc(OCc3ccccc3Cl)cc2)C1 (stereo not given)	35%[59 µM]	-15%	34%	-13%	-7%	-4%
CCC(Sc1nc2cc3c(cc2c(=O)n1CCCCCC(=O)NCc1ccc2c(c1)OCO2)OCO3)C(=O)NCCCOC (stereo not given)	8%[59 µM]	-19%	47%	·	4%	·
Cn1ccc(C(=O)NC(=S)N2CCSCC2)n1	13µM*	50µM*	?	45µM*	-19%	1%
C=CCn1c(C(CCC(C)C)CC(C)(C)O)n[nH]c1=S (stereo not given)	?	7.1µM*	-8%	-8%	10%	0%
CN(C)c1ccc(CNC(=O)CCCn2ccc3cc(S(=O)(=O)N4CCCC4)ccc32)cc1	8.9µM*	?	-13%	·	?	·
Cc1noc(Cn2c(=O)c3ccccc3n(CC(=O)Nc3cc(Cl)ccc3C)c2=O)n1	3%[59 µM]	-1%	31%	·	-3%	·
COc1ccc2c(=O)c3c(=O)n(Cc4ccco4)c(-c4cc(OC)c(OC)c(OC)c4)nc3oc2c1	?	-20%	23%	?	-5%	-4%
O=C1/C(=C/c2ccco2)SC(=S)N1CCC(=O)N1CCCCC1CCO (stereo not given)	45µM*	-5%	37%	50µM*	50µM*	·
O=C(NC(=S)Nc1cccc(Cl)c1N1CCCCC1)c1cccs1	-26%	56µM*	?	23%	-28%[57.1 µM]	-6%
CC[N+](CC)(CC)CCOc1ccc(/C=C/c2ccccc2)cc1	9%[59 µM]	?	13%	-15%	56µM*	3%
NC(=O)c1ccc2c(=O)n3c(-c4cc(Cl)c(N)c(Cl)c4)csc3nc2c1	?	71µM*	75%	-14%	?	·
COc1ccc(N=C(C)C2=C(O)COC2=O)cc1	6.3µM*	-14%	35%	7%	-19%	3%
CCOc1cc(N2CCOCC2)c(OCC)cc1NC(=O)CN1C(=O)NC(CC)(c2ccc(F)cc2)C1=O (stereo not given)	·	-32%	-6%	·	·	·
CCOC(=O)N1CCC(NC(=O)CC2C(=O)NCCN2Cc2cccc(F)c2F)CC1 (stereo not given)	-1%	-6%	46%	7%	2%	·
SMILES	G9a inh	JMJD2A Tudor inh	HP1b chromo inh	Sfp inh	BAZ2B inh	L3MBTL1 block
Cc1cc2nc3c(=O)n(C4CCCCC4)c(=O)[nH]c3nc2cc1N	1.3µM*	2%	3%	2%	-23%	-27%
CN(C)S(=O)(=O)c1cccc(-c2csc(=Nc3ccccc3)n2CCCN2CCOCC2)c1	50µM*	50µM*	?	-2%	32µM*	0%
COc1ccc(N2CCN(C(=O)C(Cc3ccccc3)n3cccc3)CC2)cc1 (stereo not given)	40µM*	56µM*	?	12%	28µM*	·
Cn1ccnc1C(=O)c1cc(SCC(=O)NCc2ccccc2)nc2ccccc12	?	-14%[11.4 µM]	-11%	40µM*	?	2%[11.4 µM]
CC[C@]1(c2ncc[nH]2)Cc2ccccc2O1	·	·	·	9%	·	·
CN(Cc1ccccc1)C(=O)COC(=O)CCNC(=O)c1ccccc1Cl	23%	-8%	41%	2%	-3%	·
CCN(CC)C(=O)CSc1nc2cc3c(cc2c(=O)n1Cc1ccc(OC)cc1)OCO3	?	79µM*	18%	13%	56µM*	·
COC(=O)c1cc(C)sc1NC(=O)CSc1ncccn1	10µM*	-6%	-3%	?	-21%	·
O=C1/C(=C/c2ccccc2Cl)SC(=S)N1CCCC(=O)N(CCO)c1ccccc1	20µM*	8.9µM*	-23%	-22%	3.2µM*	·
S=C1SCN(Cc2ccco2)CN1Cc1ccco1	-32%	-24%	-6%	?	-37%	-21%
CC/C(=N/Nc1cccc(C)c1)c1cnnc(SC)n1	7.1µM*	56µM*	17%	-17%	-35%	-9%
CCOC(=O)[C@H]1[C@H]2COc3ccc(Cl)cc3[C@@H]2N2C(=O)c3ccccc3NC(=O)[C@@]12C	6%[2.33 µM]	-24%	34%	·	-1%	0%
COc1ccc(CN2CCN(c3ccccn3)CC2)c(OC)c1	?	1.6µM*	?	-23%	79µM*	0%
CCC1=Nc2cc(C(=O)N3CCCCC3)ccc2Sc2ccc(C)cc21	?	?	0%	-4%	-32%	·
CNC(=O)C1CCN(S(=O)(=O)c2c(C)noc2/C=C/c2ccc(C)cc2)CC1	2%	-3%	18%	12%	-5%	-3%
OC1=C(O)c2nc3cc(F)ccc3nc21	40µM*	-12%	17%	40µM*	-12%	·
